Measurements reported in PubChem BioAssay (Tox21).
Values joined by “and” are separate entries in the source; they are usually repeats but may differ in a detail not shown here. Equal values may be shown once. Records with an inconclusive call do not appear. Entries that show only a call come without a potency. Some compounds were tested as several samples or in several runs, with calls that do not always agree. Active and inactive are the calls of the source. Unless noted, calls follow the shape of the dose curve; as a rule, active = well fitted curve in the direction sought with a large enough effect in the repeat runs; inconclusive = weak or mixed curves; inactive = no such curve, though single readings can be large; an effect the other way counts as inactive or inconclusive.

Key:
[1] = qHTS assay to identify aromatase inhibitors - cell viability counter screen (AID 743084);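 also: cells stimulated with testosterone during compound exposure; nearly all actives have a fitted effect of over 55% in size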
[2] = target: Aryl hydrocarbon receptor (Homo sapiens) (UniProt P35869); experiment: qHTS assay to identify small molecule that activate the aryl hydrocarbon receptor (AhR) signaling pathway (AID 743085); also: nearly all actives have a fitted effect of over 15% in size; also: potency is read from the fitted curve at half-maximal effect;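 as to activation: HG2L7.5c1 human HepG2 liver cells with stably integrated DRE-driven firefly reporter; series mostly up to about 70 µM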
Summary of the method: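 Stably transfected human liver carcinoma cells (HG2L7.5c1; 20 DRE-firefly luciferase) were incubated 5 h, dosed, and kept 24 h at 37C. Agonism was scored from increased luciferase luminescence.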

[3] = qHTS assay to identify small molecule that activate the aryl hydrocarbon receptor (AhR) signaling pathway - cell viability counter screen (AID 743086);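 also: HepG2 liver cells carrying the AhR DRE luciferase reporter; series mostly up to about 70 µM; nearly all actives have a fitted effect of over 45% in size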
Summary of the method: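 Cytotoxicity counter screen: CellTiter-Fluor signal (30 min, 37 C) in 4000 HepG2 cells/well carrying the DRE-luciferase reporter, following 24 h compound exposure at 37 C.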

[4] = target: Peroxisome proliferator-activated receptor gamma (Homo sapiens) (UniProt P37231); experiment: qHTS assay to identify small molecule agonists of the peroxisome proliferator-activated receptor gamma (PPARg) signaling pathway (AID 743094; active = well fitted activation curve with a large enough effect in the signal ratio in the repeat runs, not every such curve was filed as active; the % refers to the signal ratio)
Summary of the method: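 Cells from the PPARg UAS-bla HEK293H line are plated and incubated 5 h at 37C. Compounds in DMSO are pinned in and left 17 h at 37C. LiveBLAzer B/G substrate is then added for 1 h at room temperature before fluorescence is measured.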

[5] = target: Peroxisome proliferator-activated receptor gamma (Homo sapiens) (UniProt P37231); experiment: qHTS assay to identify small molecule antagonists of the peroxisome proliferator-activated receptor gamma (PPARg) signaling pathway (AID 743191; calls by dose curve; also: series mostly up to about 63 µM; nearly all actives have a fitted effect of over 30% in size)
Summary of the method: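 Beta-lactamase reporter under UAS control in HEK293H PPARg-bla cells; compound treatment 17 h at 37C. Read-out: fluorescence intensity after 1 h room-temperature incubation with LiveBLAzer B/G FRET substrate.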

[6] = qHTS assay to identify small molecule antagonists of the peroxisome proliferator-activated receptor gamma (PPARg) signaling pathway - cell viability counter screen (AID 743194); also: nearly all actives have a fitted effect of over 55% in size
Summary of the method: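 Viability was measured as CellTiter-Glo luminescence in GeneBLAzer PPARg UAS-bla HEK293H cells. These cells had been exposed 17 h at 37 C to compounds together with rosiglitazone at 50 nM final, with the beta-lactamase readout taken in the same wells.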

[7] = qHTS assay for small molecule agonists of the antioxidant response element (ARE) signaling pathway (AID 743202; active = well fitted activation curve with a large enough effect in the signal ratio in the repeat runs, not every such curve was filed as active; the % refers to the signal ratio)
Summary of the method: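 Beta-lactamase reporter activity, read as fluorescence intensity, reflects ARE/Nrf2 pathway induction in HepG2 cells after 16 h compound exposure at 37 C; substrate loading was 2 h at room temperature.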

[8] = qHTS assay for small molecule agonists of the antioxidant response element (ARE) signaling pathway - cell viability counter screen (AID 743203; calls by dose curve; also: nearly all actives have a fitted effect of over 55% in size)
Summary of the method: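 Cytotoxicity was tested in parallel with the ARE reporter screen. ARE-bla HepG2 cells were exposed to compounds for 16 hrs, and viability was taken from CellTiter-Glo luminescence.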

[9] = qHTS assay for small molecule activators of the heat shock response signaling pathway - cell viability counter screen (AID 743209); also: nearly all actives have a fitted effect of over 50% in size
Summary of the method: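 Cytotoxicity counter screen run in parallel with the HSE beta-lactamase reporter, using the same wells. HeLa HSE-bla cells received compound for 5 h at 37 C; ATP-based CellTiter-Glo luminescence was measured after 30 min at room temperature.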

[10] = qHTS assay for small molecule activators of the heat shock response signaling pathway (AID 743210; active = well fitted activation curve with a large enough effect in the signal ratio in the repeat runs, with a control signal flat, not every such curve was filed as active; the % refers to the signal ratio;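 also: HeLa cells with beta-lactamase reporter driven by heat shock elements; series mostly up to about 63 µM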)
Summary of the method: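 Fluorescence from a cleaved B/G FRET substrate (2.5 h, room temp) reports HSE-driven beta-lactamase in HeLa cells treated 5 h at 37 C with DMSO-dissolved compounds.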

[11] = qHTS assay to identify small molecule agonists of the peroxisome proliferator-activated receptor delta (PPARd) signaling pathway - cell viability counter screen (AID 743211); also: nearly all actives have a fitted effect of over 55% in size
Summary of the method: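 In the same wells used for beta-lactamase reporter measurement, cytotoxicity is scored by CellTiter-Glo. HEK293H PPARd-bla cells receive compound for 17 h at 37C following a 5 h settling period.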

[12] = qHTS assay to identify small molecule antagonists of the peroxisome proliferator-activated receptor delta (PPARd) signaling pathway - cell viability counter screen (AID 743213); also: nearly all actives have a fitted effect of over 50% in size
Summary of the method: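 Same-well viability: cells pre-incubated 5 h, dosed with compound plus 300 nM L165041, kept 17 h at 37 C, FRET substrate 2 h RT, then CellTiter-Glo 30 min RT and luminescence.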

[13] = qHTS assay to identify small molecule agonists of the farnesoid-X-receptor (FXR) signaling pathway - cell viability counter screen (AID 743218); also: nearly all actives have a fitted effect of over 45% in size
Summary of the method: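 Cells were seeded, left 5 h at 37 C and 5% CO2, then dosed with compound in DMSO for 16 h. After the beta-lactamase FRET read, CellTiter-Glo was added and luminescence measured 30 min later.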

[14] = qHTS assay to identify small molecule antagonists of the farnesoid-X-receptor (FXR) signaling pathway - cell viability counter screen (AID 743221; active = well fitted cell-killing curve with a large enough effect in the repeat runs, not every such curve was filed as active; also: nearly all actives have a fitted effect of over 50% in size)
Summary of the method: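 Here viability was scored by luminescence after CellTiter-Glo addition to wells already read for beta-lactamase. Prior treatment: compound plus CDCA (50 uM final), 16 h, 37 C, HEK 293T FXR-bla cells.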

[15] = target: Peroxisome proliferator-activated receptor delta (Homo sapiens) (UniProt Q03181); experiment: qHTS assay to identify small molecule agonists of the peroxisome proliferator-activated receptor delta (PPARd) signaling pathway (AID 743212; calls by dose curve)
Summary of the method: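 Steps: seed PPARd-bla HEK293H cells; incubate 5 h, 37 C, 5% CO2; add compounds in DMSO; incubate, 37 C; add LiveBLAzer B/G FRET substrate; hold 2 h at room temperature; measure fluorescence.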

[16] = target: Peroxisome proliferator-activated receptor delta (Homo sapiens) (UniProt Q03181); experiment: qHTS assay to identify small molecule antagonists of the peroxisome proliferator-activated receptor delta (PPARd) signaling pathway (AID 743215; active = well fitted inhibition curve with a large enough effect in the signal ratio in the repeat runs, not every such curve was filed as active; the % refers to the signal ratio;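 also: cells stimulated with agonist L165041 at 300 nM final during compound exposure; series mostly up to about 62 µM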)
Summary of the method: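 Cells: HEK293H with a UAS-driven beta-lactamase reporter responsive to PPARd. Compounds were co-added with L165041 (300 nM, final) and incubated 17 h at 37 C before a 2 h room-temperature FRET substrate step and fluorescence reading.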

[17] = target: Vitamin D3 receptor (Homo sapiens) (UniProt P11473); experiment: qHTS assay to identify small molecule agonists of the vitamin D receptor (VDR) signaling pathway (AID 743222; calls by dose curve)
Summary of the method: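 Cells carrying a VDR-driven beta-lactamase reporter are seeded at 2,000 per well and rested 4 h. Compounds in DMSO are added for 16 h at 37C, and FRET substrate fluorescence is measured after 2 h at room temperature.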

[18] = target: Vitamin D3 receptor (Homo sapiens) (UniProt P11473); experiment: qHTS assay to identify small molecule antagonists of the vitamin D receptor (VDR) signaling pathway (AID 743223; active = well fitted inhibition curve with a large enough effect in the signal ratio in the repeat runs, not every such curve was filed as active; the % refers to the signal ratio)
Summary of the method: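 Inhibition of agonist-driven VDR signalling is scored in VDR-bla cells: 3 nM final 1alpha,25-dihydroxyvitamin D3 plus compound, 16 h at 37C, then beta-lactamase detection by FRET substrate fluorescence after 2 h.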

[19] = target: Bile acid receptor (Homo sapiens) (UniProt Q96RI1); experiment: qHTS assay to identify small molecule agonists of the farnesoid-X-receptor (FXR) signaling pathway (AID 743220; active = well fitted activation curve with a large enough effect in the signal ratio in the repeat runs, not every such curve was filed as active; the % refers to the signal ratio)
Summary of the method: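 FXR-UAS-bla HEK 293T cells carrying a UAS-driven beta-lactamase reporter were plated for 5 h at 37C/5% CO2, then exposed to DMSO-dissolved Tox21 10K compounds for 16 h at 37C. A LiveBLAzer B/G FRET substrate was loaded for 2 h at room temperature before fluorescence reading.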

Chain of Aryl hydrocarbon receptor (Homo sapiens) (P35869 whole entry, looked up): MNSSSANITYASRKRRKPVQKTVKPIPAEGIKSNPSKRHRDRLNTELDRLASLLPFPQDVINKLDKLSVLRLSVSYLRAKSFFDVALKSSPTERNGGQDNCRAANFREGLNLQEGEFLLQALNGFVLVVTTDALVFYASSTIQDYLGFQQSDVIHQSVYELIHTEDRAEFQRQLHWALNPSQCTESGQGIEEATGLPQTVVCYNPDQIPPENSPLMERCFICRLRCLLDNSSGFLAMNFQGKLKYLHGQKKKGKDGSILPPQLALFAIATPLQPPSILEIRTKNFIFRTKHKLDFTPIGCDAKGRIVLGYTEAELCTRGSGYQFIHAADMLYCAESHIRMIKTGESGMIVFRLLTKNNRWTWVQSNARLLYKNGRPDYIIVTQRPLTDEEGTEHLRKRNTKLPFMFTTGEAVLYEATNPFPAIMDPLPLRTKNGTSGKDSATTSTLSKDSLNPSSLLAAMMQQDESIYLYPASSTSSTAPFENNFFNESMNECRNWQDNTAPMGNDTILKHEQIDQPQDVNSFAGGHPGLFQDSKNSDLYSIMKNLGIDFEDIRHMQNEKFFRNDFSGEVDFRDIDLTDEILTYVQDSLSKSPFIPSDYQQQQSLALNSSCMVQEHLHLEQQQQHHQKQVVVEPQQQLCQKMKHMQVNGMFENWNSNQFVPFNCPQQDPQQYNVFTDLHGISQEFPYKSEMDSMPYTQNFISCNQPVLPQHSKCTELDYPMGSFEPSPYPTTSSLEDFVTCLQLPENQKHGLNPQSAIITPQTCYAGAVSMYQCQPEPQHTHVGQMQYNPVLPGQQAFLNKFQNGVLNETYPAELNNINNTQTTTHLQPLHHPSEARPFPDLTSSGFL
Chain of Vitamin D3 receptor (Homo sapiens) (P11473 whole entry, looked up): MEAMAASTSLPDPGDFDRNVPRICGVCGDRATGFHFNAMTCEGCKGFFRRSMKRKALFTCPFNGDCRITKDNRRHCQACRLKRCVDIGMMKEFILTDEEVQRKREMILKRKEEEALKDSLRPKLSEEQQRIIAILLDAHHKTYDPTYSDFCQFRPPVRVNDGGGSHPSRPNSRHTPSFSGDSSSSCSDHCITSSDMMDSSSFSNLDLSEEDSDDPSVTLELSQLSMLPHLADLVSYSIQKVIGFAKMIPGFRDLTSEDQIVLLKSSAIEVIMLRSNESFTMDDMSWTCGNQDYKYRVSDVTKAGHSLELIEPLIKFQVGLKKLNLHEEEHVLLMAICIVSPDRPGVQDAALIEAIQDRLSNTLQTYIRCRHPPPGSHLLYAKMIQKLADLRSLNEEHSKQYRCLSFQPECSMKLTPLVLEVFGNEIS
Chain of Peroxisome proliferator-activated receptor delta (Homo sapiens) (Q03181 whole entry, looked up): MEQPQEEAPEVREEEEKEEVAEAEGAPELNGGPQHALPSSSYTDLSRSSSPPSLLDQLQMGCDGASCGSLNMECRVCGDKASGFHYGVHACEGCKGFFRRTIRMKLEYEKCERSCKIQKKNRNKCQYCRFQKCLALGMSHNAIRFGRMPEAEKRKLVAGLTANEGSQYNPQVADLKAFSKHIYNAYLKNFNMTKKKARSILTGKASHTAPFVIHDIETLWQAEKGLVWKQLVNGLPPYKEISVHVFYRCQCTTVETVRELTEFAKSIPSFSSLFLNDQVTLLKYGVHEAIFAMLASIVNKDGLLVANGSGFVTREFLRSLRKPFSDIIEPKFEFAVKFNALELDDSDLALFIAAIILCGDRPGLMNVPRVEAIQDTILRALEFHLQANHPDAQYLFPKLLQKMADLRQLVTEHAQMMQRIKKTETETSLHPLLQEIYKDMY
Chain of Bile acid receptor (Homo sapiens) (Q96RI1 whole entry, looked up): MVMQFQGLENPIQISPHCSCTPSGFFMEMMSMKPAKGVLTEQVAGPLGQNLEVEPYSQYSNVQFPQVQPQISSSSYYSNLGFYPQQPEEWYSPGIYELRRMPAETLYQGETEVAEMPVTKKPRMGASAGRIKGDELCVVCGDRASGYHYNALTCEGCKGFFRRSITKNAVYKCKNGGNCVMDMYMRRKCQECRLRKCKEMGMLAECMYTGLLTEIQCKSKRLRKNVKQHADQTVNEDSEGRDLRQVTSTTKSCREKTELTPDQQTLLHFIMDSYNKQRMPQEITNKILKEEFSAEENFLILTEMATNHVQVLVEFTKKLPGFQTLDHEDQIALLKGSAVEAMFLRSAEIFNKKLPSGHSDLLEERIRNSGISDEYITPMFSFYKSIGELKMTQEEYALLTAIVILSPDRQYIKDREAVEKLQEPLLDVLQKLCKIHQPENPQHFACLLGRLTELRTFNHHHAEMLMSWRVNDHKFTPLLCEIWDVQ
Chain of Peroxisome proliferator-activated receptor gamma (Homo sapiens) (P37231 whole entry, looked up): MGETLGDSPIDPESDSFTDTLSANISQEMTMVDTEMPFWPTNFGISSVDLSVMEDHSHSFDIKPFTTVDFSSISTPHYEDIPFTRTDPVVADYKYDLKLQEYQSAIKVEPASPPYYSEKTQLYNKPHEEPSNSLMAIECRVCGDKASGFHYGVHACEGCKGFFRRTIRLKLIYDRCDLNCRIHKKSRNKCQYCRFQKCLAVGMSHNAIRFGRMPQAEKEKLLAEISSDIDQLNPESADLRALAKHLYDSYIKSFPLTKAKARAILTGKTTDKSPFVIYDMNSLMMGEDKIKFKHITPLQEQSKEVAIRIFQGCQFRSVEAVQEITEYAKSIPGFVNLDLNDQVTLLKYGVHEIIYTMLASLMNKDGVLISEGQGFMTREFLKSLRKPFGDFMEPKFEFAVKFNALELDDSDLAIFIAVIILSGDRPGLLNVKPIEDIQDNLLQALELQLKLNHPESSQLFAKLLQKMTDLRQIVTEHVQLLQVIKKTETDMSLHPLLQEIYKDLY

| Compound | Potency [1] | Potency [2] | outcome [3] | outcome [4] | Potency [5] | outcome [6] | Potency [7] | Potency [8] | Potency [9] | Potency [10] | Potency [11] | outcome [12] | Potency [13] | Potency [14] | outcome [15] | outcome [16] | outcome [17] | outcome [18] | outcome [19] |
| --- | --- | --- | --- | --- | --- | --- | --- | --- | --- | --- | --- | --- | --- | --- | --- | --- | --- | --- | --- |
| O=C(O)c1cc(Oc2ccc(C(F)(F)F)cc2Cl)ccc1[N+](=O)[O-] | inactive | inactive | inactive | inactive | inactive | inactive | inactive | inactive | inactive | inactive | inactive | inactive | inactive | inactive |  |  |  |  |  |
| Cc1ccc(O)c(C)c1 | inactive | inactive | inactive | inactive | inactive | inactive |  | inactive | inactive | inactive | inactive | inactive | inactive | inactive | inactive | inactive |  |  |  |
| ClC(Cl)c1ccccc1 | inactive | inactive | inactive | inactive | inactive | inactive |  |  | inactive | inactive | inactive | inactive | inactive | inactive | inactive | inactive | inactive | inactive |  |
| CN(C)C(=O)C(c1ccccc1)c1ccccc1 | inactive | inactive | inactive | inactive | inactive | inactive |  |  | inactive | inactive | inactive | inactive | inactive | inactive | inactive |  | inactive |  |  |
| CCCCC(CC)C(=O)Cl (stereo not given) | inactive | inactive | inactive | inactive | inactive | inactive | inactive | inactive | inactive | inactive | inactive | inactive | inactive | inactive | inactive | inactive |  |  | inactive |
| CCNc1nc(Cl)nc(NC(C)C)n1 | inactive | inactive | inactive | inactive | inactive | inactive | inactive |  | inactive | inactive | inactive | inactive | inactive | inactive | inactive | inactive | inactive | inactive |  |
| Cc1cccc(N)c1C | inactive | inactive and 48.6 µM (active) | inactive | inactive |  | inactive | inactive | inactive | inactive | inactive | inactive | inactive | inactive | inactive | inactive | inactive | inactive | inactive | inactive |
| Cc1ccc(N)cc1 | inactive | 24.5 µM (active) and inactive and 61.1 µM (active) | inactive | inactive |  | inactive | inactive | inactive | inactive | inactive | inactive | inactive | inactive | inactive |  |  |  |  |  |
| N#Cc1cccc(C#N)c1 | inactive | inactive | inactive | inactive | inactive | inactive |  |  | inactive | inactive | inactive | inactive | inactive | inactive | inactive | inactive | inactive | inactive |  |
